Results: article PMC4336329 (PLoS ONE, 2015)
About 14,000 (4.5%) of roughly 310,000 compounds showed an effect of 50% or more. Effects have a minus sign here. Many of the other results were omitted from the sample, so strong results are more common in it than they were.

Target: human ether-à-go-go-related gene (hERG) potassium channel (human, UniProt Q12809)
Experiment: primary screen, population patch clamp on CHO cells stably expressing hERG; higher = less effect of the substance
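Note: peak tail current of the secondary pulse compared with the same well before compound.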

human ether-à-go-go-related gene (hERG) potassium channel, sequence (Q12809 whole entry, looked up): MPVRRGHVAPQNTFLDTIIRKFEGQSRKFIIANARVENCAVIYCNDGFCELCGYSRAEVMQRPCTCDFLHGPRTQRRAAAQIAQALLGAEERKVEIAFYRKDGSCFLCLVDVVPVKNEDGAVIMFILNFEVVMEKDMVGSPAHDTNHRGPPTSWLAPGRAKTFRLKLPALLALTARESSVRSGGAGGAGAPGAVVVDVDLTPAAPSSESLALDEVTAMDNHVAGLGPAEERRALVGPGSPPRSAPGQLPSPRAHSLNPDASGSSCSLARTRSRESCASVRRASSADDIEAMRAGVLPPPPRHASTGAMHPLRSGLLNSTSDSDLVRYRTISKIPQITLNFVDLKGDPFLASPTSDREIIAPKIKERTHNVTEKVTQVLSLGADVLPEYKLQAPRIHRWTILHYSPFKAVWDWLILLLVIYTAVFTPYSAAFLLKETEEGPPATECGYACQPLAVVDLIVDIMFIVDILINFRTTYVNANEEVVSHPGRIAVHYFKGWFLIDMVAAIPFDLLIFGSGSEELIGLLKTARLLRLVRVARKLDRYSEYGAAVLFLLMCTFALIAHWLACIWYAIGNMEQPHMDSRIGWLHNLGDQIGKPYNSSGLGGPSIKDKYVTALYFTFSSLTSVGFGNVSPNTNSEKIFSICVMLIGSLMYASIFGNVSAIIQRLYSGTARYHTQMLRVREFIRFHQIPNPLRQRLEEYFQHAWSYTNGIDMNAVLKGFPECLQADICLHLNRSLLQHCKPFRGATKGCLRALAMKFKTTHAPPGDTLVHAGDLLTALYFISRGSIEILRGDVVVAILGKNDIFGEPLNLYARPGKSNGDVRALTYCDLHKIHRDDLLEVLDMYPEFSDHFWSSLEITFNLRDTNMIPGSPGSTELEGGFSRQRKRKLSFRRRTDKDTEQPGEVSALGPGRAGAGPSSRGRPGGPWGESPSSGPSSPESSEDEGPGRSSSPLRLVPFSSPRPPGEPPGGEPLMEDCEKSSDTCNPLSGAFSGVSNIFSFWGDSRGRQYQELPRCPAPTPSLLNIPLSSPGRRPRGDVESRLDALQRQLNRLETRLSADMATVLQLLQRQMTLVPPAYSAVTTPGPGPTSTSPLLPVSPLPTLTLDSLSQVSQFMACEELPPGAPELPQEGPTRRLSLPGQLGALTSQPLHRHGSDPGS

SMILES | hERG current change (%, negative = inhibition) at 10uM
COc1cccc2c(N/N=C/c3ccc(O)c(O)c3)cc(C)nc12 | 18.9%
Cn1c(=O)n(Cc2ccco2)c(=N)c2c3c(sc21)CCCC3 | -31.4%
Cc1cccc(C)c1-n1c(C)nn(CC#N)c1=O | 19.1%
Cc1cc(C)n(CCC(=O)Nc2ccc3c(c2)OCCO3)n1 | 17.1%
Cc1ccc(NC(=O)c2ccc3c(c2)OCO3)cc1S(=O)(=O)N1CCOCC1 | -20.3%
COc1ccccc1N1CCN(C(=O)c2ccc(Cn3c(=S)[nH]c4cc5c(cc4c3=O)OCO5)cc2)CC1 | 21.3%
CCCNC(=O)CNC(=S)N(Cc1ccccc1F)C1CCCCC1 | -10.8%
Cc1ccc(NC(=O)Cn2ccsc2=N)cc1S(=O)(=O)N(C)C.Cl | -13.4%
Clc1ccc2nc(C3CCN(Cc4ccccc4)CC3)[nH]c2c1 | -73.4%
Cc1cc(C(=O)NNC(=O)c2ccc(Cl)cc2)c2ccccc2n1 | 0.225%
CSCC(=O)N1CCCC(C(=O)c2cc(F)ccc2F)C1 (stereo not shown) | -1.1%
CCC(=O)N1CCN(CCN=CC2=C(O)CC(c3ccc(OC)cc3)CC2=O)CC1 (stereo not shown) | 5.11%
CCCc1[nH]n(-c2nc3ccccc3s2)c(=O)c1C=NCCCN(CC)CC | -75.9%
N#Cc1cccc(Nc2c3c(nc4ccccc24)CCC3)c1 | -72.2%
Cc1ccc(N2C(=O)c3ccccc3C2(O)c2ncc[nH]2)cc1 (stereo not shown) | 15%
CC(C)=CCN1CCN(Cc2ccc(C)s2)CC1CCO (stereo not shown) | -16.1%
CCc1ccc(CN2CCC(n3nccc3NC(=O)c3ccccc3Cl)CC2)cc1 | -84.4%
Cc1c(-c2cccc(NC(=O)c3ccco3)c2)nc2ncccn12 | -13.3%
O=C(CSc1ccc2nnc(-c3ccc(F)cc3)n2n1)N1CCCc2ccccc21 | -16%
CCOC(=O)N1CCC(N2Cc3cccc(C(=O)N4CC(C)CC(C)C4)c3C2=O)CC1 (stereo not shown) | 6.31%
Cc1ccc(NC(=O)C(c2ccccc2)N2CCN(C(=O)c3ccco3)CC2)cc1Cl (stereo not shown) | -21.3%
c1coc(CNc2nc3ccccc3n2CCN2CCOCC2)c1 | -33.2%

SMILES | hERG current change (%, negative = inhibition) at 10uM
OCCC1CN(CCCn2cccn2)CCN1Cc1ccccc1 (stereo not shown) | -8.62%
CCCCc1cc(=O)oc2c(C)c(OCC(=O)N3C[C@H]4C[C@@H](C3)c3cccc(=O)n3C4)ccc12 | -60%
CCCCC(=O)Nc1nnc(SCC(=O)NCC2CCCO2)s1 (stereo not shown) | -24.8%
COc1cc(OC)cc(C(=O)NNC(=S)Nc2ccccc2OC)c1 | 10.8%
Cc1cccc(C(=O)NCCN2CCOCC2)c1[N+](=O)[O-] | 4.8%
Cc1nc(N2CCOCC2)c2oc3ccccc3c2n1 | -9.35%
O=C(CNC(=O)c1ccccc1Cl)NC1CCN(Cc2ccccc2)CC1 | 13.1%
O=C1CCN(CCc2ccccc2)CCN1CCSc1ccccc1 | -76.4%
OCCC1CN(Cc2ccc(C(F)(F)F)cc2)CCN1Cc1ccccc1 (stereo not shown) | -56.8%
COc1ccc(/C=N/N2CCN(Cc3ccccc3)CC2)cc1 | -2.63%
COc1cc(C(=O)OC2C[C@H]3CC[C@@H](C2)N3C)ccc1O (stereo partly shown) | -7%
CCOc1ccc(/C=N/Nc2cc(C)nc(N3CCOCC3)n2)cc1 | 3.47%
Cc1ccc2oc(=O)c3cc(C(=O)NCCCN4CCCCCC4)sc3c2c1 | -40.2%
COC(=O)C(NC(C)=O)(Nc1nc2c(s1)CCCC2)C(F)(F)F (stereo not shown) | -4.29%
O=C(CN1CCN(Cc2ccccc2)CC1)N/N=C/c1cccnc1 | -12.8%
Cc1sc2nc(SCC(=O)N3CCN(CCO)CC3)n(-c3ccccc3)c(=O)c2c1C | -3.7%
CCOc1ccccc1NC(=O)C1CCN(c2ccc(S(=O)(=O)N3CCCC3)cc2)CC1 | -6.65%
CC(=O)c1ccc(NC(=O)C2CC2c2ccccc2)cc1 (stereo not shown) | 3.25%
Cc1ccc(OCC(=O)N2CCC(N3CC(C)CC(C)C3)CC2)cc1 (stereo not shown) | -45.5%
CCOC(=O)c1c(NC(=O)C(C)N2CCN(C(=O)c3ccco3)CC2)sc2c1CCCC2 (stereo not shown) | -56.1%
O=C(c1cccc(NS(=O)(=O)c2cccc(F)c2)c1)N1CCN(c2ccccc2)CC1 | -8.41%
Cc1cc(C)c2sc(N(CCCN(C)C)C(=O)c3ccc(S(=O)(=O)N4CCc5ccccc5C4)cc3)nc2c1.Cl | 4.44%

SMILES | hERG current change (%, negative = inhibition) at 10uM
CN(CC(=O)NCCc1ccccn1)S(=O)(=O)c1ccc(Cl)cc1 | -17%
O=C1c2ccccc2N2C(=O)c3ccccc3C2N1Cc1ccccc1 (stereo not shown) | -57.9%
O=c1c2ccccc2nc(/C=C/c2ccc(Br)cc2)n1CCCO | 0.999%
NC(=O)C1(N2CCCCC2)CCN(C2CC(=O)N(Cc3cccs3)C2=O)CC1 (stereo not shown) | 6.12%
O=C(c1ccccc1)c1ccc(NCCCn2ccnc2)c([N+](=O)[O-])c1 | -81.3%
CC1CCCC(N2CCN(C(=O)c3ccc([N+](=O)[O-])cc3)CC2)C1.O=C(O)C(=O)O (stereo not shown) | -71.9%
Cc1ccccc1C1NS(=O)(=O)N=C1N (stereo not shown) | 23.3%
Cc1ccc2c(c1)nnn2C1CCN(CC(=O)N(c2ccccc2)c2ccccc2)CC1 | 11.4%
CCN(CC(=O)Nc1ccc(OC)cc1)CC(=O)Nc1ccc(Br)cc1F | -67.4%
O=S(=O)(c1ccc(F)cc1)N1CCC2(CC1)OCCN2S(=O)(=O)c1cccs1 | -10.9%
COc1cc(C(C)=O)ccc1OCC(O)CN1CCN(c2c(C)cccc2C)CC1 (stereo not shown) | -60.3%
CC1=C(C(=O)OC2CCC(C)CC2)C(c2ccc(O)c([N+](=O)[O-])c2)NC(=O)N1 (stereo not shown) | -0.635%
COC(=O)c1ccc(COc2ccc(CNCc3ccc(Cl)cc3)cc2)cc1 | -0.414%
CCc1cc(=O)oc2c(CN3CCN(C)CC3)c(O)ccc12 | 8.25%
COc1ccc(C(=O)C2CCCN(Cc3ccc4nonc4c3)C2)cc1F (stereo not shown) | -41.1%
CCN(CC(=O)NCc1cccs1)C(=O)c1cccc(S(=O)(=O)N2CCc3ccccc32)c1 | -71.3%
COc1ccc(/C=C2\SC(=O)N(CCC(=O)NCCCn3ccnc3)C2=O)cc1 | -43.2%
O=C(NCC1CCCO1)c1cccc2ccccc12 (stereo not shown) | 21.2%
CC(C)(C)c1nn(-c2ccccc2)c2[nH]c(=O)c(CNc3ccc4c(c3)OCCO4)cc12 | -4.99%
CC1(OC(=O)CCc2ccccc2)C(=O)C=C2C=C(c3ccc(C#N)cc3)N(C3CC3)C=C2C1=O (stereo not shown) | -51.7%
Cc1ccc(C(=O)Nc2c(C)cc(-c3ccc(Cl)cc3)oc2=O)cc1 | -6.18%
COc1cccc(CNc2nc(C(F)(F)F)nc3ccccc23)c1 | 0.0262%

SMILES | hERG current change (%, negative = inhibition) at 10uM
COc1ccc(/C(N)=N/O)cc1O | 5.51%
Cc1ccc2[nH]c3c(c2c1)CCNC3=O | 4.86%
O=C(CCCn1c(=O)[nH]c2cc(Cl)ccc2c1=O)NCCCN1CCCC1 | 14.6%
COc1ccc(CCC(C)Nc2ccc(F)c(F)c2)cc1 (stereo not shown) | 5.47%
Cn1c(=O)[nH]c(=O)c2c1nc(Br)n2Cc1cccc(Br)c1 | 15.1%
CC(C)C(=O)Nc1ccccc1N1CCN(C(=O)c2ccccc2)CC1 | -14.2%
O=C(CSc1nnc(COc2ccccc2)n1-c1ccccc1)c1ccccc1 | 11.2%
COC(=O)c1noc(-c2ccc(C)cc2)n1 | -3.95%
OCCC1CN(Cc2nc(-c3ccccc3)cs2)CCN1Cc1ccc(F)cc1 (stereo not shown) | -69.8%
NC(=O)Cn1cc(C(=O)COc2ccccc2)c2ccccc21 | -3.45%
COCCNC(=O)CSc1ccccc1C(=O)NC1CCCc2ccccc21 (stereo not shown) | 5.31%
c1ccc(-n2nnnc2-c2cnc(-c3cccnc3)nc2-c2cccs2)cc1 | -10.6%
C=CCN(Cc1ccc(Cl)s1)C(=O)CNC(=O)CNC(=O)c1ccc(Cl)cc1Cl | -70.6%
CCOC(=O)c1sc(NC(=O)c2ccc(Cl)s2)cc1C | 3.03%
O=C1CC(c2ccccc2)CC2=C1C=Nc1ccccc1N2 (stereo not shown) | -61%
Cc1cc(C(C)(C)C)c(OC(=O)[C@@H]2OC(c3ccccc3)=C[C@H]2c2ccccc2)c(C(C)(C)C)c1 | 7.58%
COc1ccc(CN2CCN(CCCc3ccccc3)C(CCO)C2)c(O)c1 (stereo not shown) | -83.1%
CCCC(=O)c1ccc(N2CCN(C(=O)OCC)CC2)c(F)c1 | -14.2%
Cc1cc(C)c2nc(N3CCC(C(=O)N4CCN(C(=O)c5ccco5)CC4)CC3)sc2c1 | -77.1%
